The record followed here is the supplement of paper PMC10338343.

± gives the standard deviation.

One assay deals with MILI (PIWIL2) piRISC loaded with L1MC piRNA (26 nt). As to the kind of experiment: pre-steady-state target cleavage rate (min^-1); guide: L1MC piRNA 5'p-UAACUAAAUACUAUGCAAGCUGUAGG; MIWI and MILI are mouse PIWI proteins and EfPiwi is from a freshwater sponge; tags in brackets are library labels; higher = faster piRNA-guided slicing of the target. The note with it: auxiliary factor: 500 nM mouse GTSF1. The method in brief:
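The pre-steady-state cleavage rate came from a burst-and-steady-state fit to pooled data from three Cleave-'n-Seq trials, in which uncleaved targets were sequenced and normalised to depth and to weakly complementary targets. Each reaction held 0.1 nM transcribed, DNA-blocked target RNA library and 1 nM active affinity-purified piRISC carrying one synthetic guide, with or without 500 nM GTSF1 partner protein, in HEPES–potassium acetate buffer at 33 °C for 0–8 or 0–960 min. k3 was capped at 0.0001 min^-1.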
Take UCCUGGAUCAGCUUGCAUAGUAUUAUCAAA: the “pre-steady-state target cleavage rate” value stood at 0.0975 ± 0.021.
Consider UCCUGGAUCAGCUAGCAUAGUAUUUUCAAA, for which the “pre-steady-state target cleavage rate” value turned out to be 0.0498 ± 0.013.
On to UCCUGGAUGUCCUUGCUAUGUAUUUAGUUA, for which the “pre-steady-state target cleavage rate” value was 0.00552 ± 0.0044.
The same measure, in the same setting: with UCCUGGUACAGCUUGCUAUGUAUUUAGUAA the figure was 0.00603 ± 0.0046; with UCCUGCUACAGCUUGCUAAGUAUUUAGUAA, 0.0923 ± 0.022; with UCCUGGAUGAGCUUGCAUAGUAUAUAGUAA, 0.163 ± 0.039.
Consider UCCUGCUACUCCUUGCAUAGUAUUUUCAAA, for which the “pre-steady-state target cleavage rate” value was 0.0369 ± 0.013.
On to UCCUGGAUGUCCUUGCUUAGUAUUUACUUA, for which the “pre-steady-state target cleavage rate” value came out at 0.0556 ± 0.015.
As to UCCUGGAUGUCGAUGCAGAGUAUUUAGUUA, the “pre-steady-state target cleavage rate” value is 0.00473 ± 0.0028.
UCCUGGAACAGCUUGCAUAGUAAAAACAAA: the “pre-steady-state target cleavage rate” value turned out to be 0.0763 ± 0.031.
Same read-out and setting: with UCCUGGAUGUGCUUGCAUAGUAUUUCAGUUA the figure was 0.0278 ± 0.01; with UCCUGGAUGUCCUUGGAAAGUAUUUAGUUA, 0.0226 ± 0.0071.
Regarding UCCUGGAUGAGCUUGCUUAGUAUUUAGAAA, the “pre-steady-state target cleavage rate” value worked out at 0.0548 ± 0.017.
Same read-out and setting: with UCCUGGAACAGCUAGCAUAGUAUUUUCAAA the figure was 0.0419 ± 0.014; with UCCUGGUACAGCUUGCUUAGAAUUUAGUUA, 0.181 ± 0.059; with UCCUGGAUGUCCUUGCAUACUAUUUACUUA, 0.0119 ± 0.0046.
With UCCUGGAUGUCCUACCAUAGUAUUUAGUAA, the “pre-steady-state target cleavage rate” value was determined as 0.021 ± 0.0077.
On the same count and under the same terms, with UCCUGGAUGAGCUUGCAUAGUAUAUAGAUA the figure was 0.019 ± 0.0076; with UCCUGGAUGACCUUGCAUAGUAAUUAGUUA, 0.131 ± 0.027; with UCCUGGAUGAGCUUGCAUUGUUUUUAGUUA, 0.0047 ± 0.0044.
Turning to UCCUCCUACAGCUUGCUAUGUAUUUAGUAA, the “pre-steady-state target cleavage rate” value amounted to 0.021 ± 0.0069.
As for UCCUGGAUGUGCUUGCAUAGUAUAUUGUUA, the “pre-steady-state target cleavage rate” value worked out at 0.0146 ± 0.0062.
With UCCUGCUACAGCAUGCAUAGUAUUUACAAA, the “pre-steady-state target cleavage rate” value worked out at 0.146 ± 0.043.
On the same count and under the same terms, with UCCUGGUACACCUUGCAUAGUAUAUAGUUA the figure was 0.311 ± 0.059; with UCCUGGAACAGCUUGCUUAGUAUUUACAAA, 0.105 ± 0.026; with UCCUGGAACAGCUUGCAUAGAUUUUACAAA, 0.00713 ± 0.0045.
Turning to UCCUCCUACAGCUACGAUAGUAUUUACAAA, the “pre-steady-state target cleavage rate” value amounted to 0.0587 ± 0.019.
Take UCCUGGAUGUCGAACGUAAGUAAUUAGAUA: the “pre-steady-state target cleavage rate” value is < 0.0001.
Consider UCCUGGAUGUCGAUGCAUAGUAUUUAGUGA, for which the “pre-steady-state target cleavage rate” value stood at 0.0843 ± 0.016.
For UCCUGGAUGUGCUUGCAUACUAUUUAGUAA, the “pre-steady-state target cleavage rate” value stood at 0.00943 ± 0.0038.
Take UCCUGGUACAGCUUGCAUACUAUAUAGUUA: the “pre-steady-state target cleavage rate” value amounted to 0.0326 ± 0.013.
As to UCCUGGAACAGCUUGCAUAGUAUUUUCUAA, the “pre-steady-state target cleavage rate” value is 0.0162 ± 0.0068.
Still for that read-out and setting: the figure for UCCUGGUACAGCAUGCAUAGUAUUUACAAA is 0.127 ± 0.033; for UCCUGGAUCAGCUUGCAAUGUAUUUUCAAA it is 0.00576 ± 0.0035.
For the sequence UCCUGGAUGUCGAUGGAUAGUAUUUUGUUA, the “pre-steady-state target cleavage rate” value is 0.00767 ± 0.0043.

The same assay, now with this note: auxiliary factor: none (no GTSF1).
In the case of UCCUGGAUGUGCUUGCAUACUUUUUAGUUA, the “pre-steady-state target cleavage rate” value came out at 0.0037 ± 0.0027.
UCCUGGAUGUCGAACCAUUGUAAUUAGUUA: the “pre-steady-state target cleavage rate” value is < 0.0001.
UCCUGGAUGUCGAACGUACGUAUUUAGUUA: the “pre-steady-state target cleavage rate” value is < 0.0001.
With UCCUGGAUGUCGAACGUUAGUAUUUAGUGUA, the “pre-steady-state target cleavage rate” value is < 0.0001.
For UCCUGGAUGUCGAAGCAUGUAUUUAGUUA, the “pre-steady-state target cleavage rate” value was < 0.0001.
